Source: PubChem
PAFAH1B3 FP inh: PAFAH1B3 enzyme inhibitors, primary screen, biochemical, fluorescence polarization, human | recombinant PAFAH1B3, FP-rhodamine probe | hit rate 0.28% among 340,000 | Platelet-activating factor acetylhydrolase IB subunit alpha1 (Homo sapiens), Q15102 | AID 492972, 2010 | inhibition, % at 3.39 µM;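 active means inhibition above the screen-wide average of all tested compounds plus 3 SD, cut at about 25% in these data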
Target sequence (Q15102 whole entry, looked up): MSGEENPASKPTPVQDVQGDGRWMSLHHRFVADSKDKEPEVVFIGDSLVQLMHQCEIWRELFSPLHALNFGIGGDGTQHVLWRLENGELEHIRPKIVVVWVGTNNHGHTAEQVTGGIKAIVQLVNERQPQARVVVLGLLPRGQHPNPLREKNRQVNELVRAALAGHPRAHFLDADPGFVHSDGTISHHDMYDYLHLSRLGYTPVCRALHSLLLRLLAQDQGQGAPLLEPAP
PAFAH2 inh: PAFAH2 enzyme inhibitors, primary screen, biochemical, fluorescence polarization, human; Platelet-activating factor acetylhydrolase 2, cytoplasmic (Homo sapiens), Q99487; recombinant PAFAH2, FP-rhodamine activity probe; inhibition, % at 3.39 µM; hit rate 0.99% among 340,000; AID 492956, 2010;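 active means inhibition above the mean over all tested compounds plus 3 SD, cut at about 30% in these data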;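 further: inhibitors block probe labeling of enzyme so polarization drops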
EBNA-1 inhibitor: EBNA-1 DNA-binding inhibitors, primary screen, biochemical, fluorescence polarization; inhibition, % at 14.8 µM; hit rate 0.34% among 300,000; in the data active means inhibition above about 28%
rCAG RNA binder: binders of r(CAG) RNA repeats, primary screen, biochemical, fluorescence; AID 651821, 2012; inhibition, % at 3 µM; hit rate 1.3% among 370,000; r(CAG) RNA repeat, TO-PRO-1 dye displacement fluorescence;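 active means inhibition above the plate cutoff, the mean of all test compounds on that plate plus 3 SD, cut at about 35% in these data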;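 further: higher means more dye released from RNA so lower well fluorescence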
ZTA counter: blocks Epstein-Barr virus ZTA, an EBNA-1 counter-screen; P03206; hit rate 0.15% among 320,000; ZTA-DNA binding, fluorescence polarization; inhibition, % at 11 µM; in the data active means inhibition above about 33%
PAFAH1B2 inh: PAFAH1B2 enzyme inhibitors, primary screen, biochemical, fluorescence polarization, human. Platelet-activating factor acetylhydrolase IB subunit alpha2 (Homo sapiens), P68402. recombinant PAFAH1B2, FP-rhodamine activity probe. inhibition, % at 3.39 µM. hit rate 1.2% among 340,000. AID 492953, 2010;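 active means inhibition above the mean of all tested compounds plus 3 SD, cut at about 24% in these data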
Target sequence (P68402 whole entry, looked up): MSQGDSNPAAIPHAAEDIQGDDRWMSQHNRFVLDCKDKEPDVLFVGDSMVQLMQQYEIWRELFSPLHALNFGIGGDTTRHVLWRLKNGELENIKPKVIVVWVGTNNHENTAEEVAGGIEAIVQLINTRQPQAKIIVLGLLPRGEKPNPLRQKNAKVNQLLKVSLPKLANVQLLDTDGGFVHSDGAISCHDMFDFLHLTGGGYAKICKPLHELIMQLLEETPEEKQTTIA
EBNA-1 inh conf: EBNA-1 DNA-binding inhibitors, retest, confirmation, biochemical, fluorescence polarization, triplicate; shares compounds with EBNA-1 inhibitor; Recombinant EBNA-1 DBD, Cy5-DNA fluorescence polarization; inhibition, % at 14.8 µM; hit rate 35% among 830;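 active means mean inhibition across replicates above a set limit taken from the earlier primary screen, cut at about 28% in these data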
ZTA DNA inh trip: EBV Zta DNA binding inhibitors, counter-screen for EBNA-1 inhibitor project, biochemical, fluorescence polarization, triplicate. shares compounds with EBNA-1 inhibitor. Zta-ZRE DNA binding, Cy5 fluorescence polarization. inhibition, % at 11.1 µM. 830 tested, under 10 active;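 active means mean inhibition over triplicates above a set limit taken from the primary EBNA-1 screen, cut at about 37% in these data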;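 further: purified full length Zta protein with Cy5 labeled ZRE DNA probe; inhibitors lower polarization by freeing the labeled DNA probe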
A number is an active result; 0 = inactive; - = no result given. Sampled rows, rich in hits. Any-hit rate of the full collection: about 2.9%.

SMILES | PAFAH1B3 FP inh | PAFAH2 inh | EBNA-1 inhibitor | rCAG RNA binder | ZTA counter | PAFAH1B2 inh | EBNA-1 inh conf | ZTA DNA inh trip
CC(=O)OCCCN1CCC2(CCC(c3ccccc3)CC2)C1=O (stereo unspecified) | - | - | - | 0 | - | - | - | -
Nc1ccc2cc3ccc(N)cc3nc2c1 | - | - | - | 0 | - | - | - | -
CCC(C)CN1C(=O)CSCC1(C)C(=O)Nc1ccc2c(c1)OCCO2 (stereo unspecified) | - | - | - | 0 | - | - | - | -
Cc1ccc(S(=O)(=O)CCC(=O)OCC(=O)c2c(C)[nH]c3ccccc23)cc1 | 0 | 0 | 0 | 0 | 0 | 0 | - | -
O=C(NN=C1CCN(Cc2ccccc2)CC1)c1ccccc1O | 0 | 0 | 0 | 0 | 0 | 0 | - | -
CCOC(=O)c1c(C)[nH]c(C(=O)OCC(=O)c2ccccc2)c1C | 0 | 0 | 0 | 0 | 0 | 0 | - | -
Cc1ccc(NC(=O)CCCN2C(=O)c3cccc4cccc(c34)C2=O)cc1 | 0 | 0 | 55 | 0 | 0 | 0 | 0 | 0
COC(=O)c1ccc(COc2ccccc2/C=N/NS(=O)(=O)c2ccc(C)cc2)cc1 | 0 | 0 | 67 | 0 | 0 | 0 | 29 | 0
O=C(Nc1ccc2c(c1)OCO2)C1CCN(c2ccc(S(=O)(=O)N3CCOCC3)cc2)CC1 | 0 | 0 | 29.4 | 0 | 0 | 0 | 0 | 0
CCOc1ccc(N2C(=O)CC(NC3CCN(C(=O)c4cccc(Cl)c4)CC3)C2=O)cc1 (stereo unspecified) | 0 | 0 | 50 | 0 | 0 | 0 | 0 | 0
CCN(CC)C(=S)NC(=O)c1cc(OC)c(OC)c(OC)c1 | 0 | 0 | 0 | 0 | 0 | 0 | - | -
Cc1cc(C(=O)OCC(=O)Nc2c(Cl)cccc2Cl)c(C)o1 | 0 | 0 | - | 0 | - | 0 | - | -
O=C(CSc1nnc(-c2ccc(Br)cc2)o1)Nc1cccc2ccccc12 | 0 | 0 | 40 | 0 | 0 | 0 | 52 | 0
CCOc1ccc(NC(=O)c2cc3cc4ccc(OC)cc4nc3o2)cc1 | 0 | 0 | 29 | 0 | 0 | 0 | 45 | 0
COc1cccc(-c2cc(C(=O)Nc3cnn(Cc4ccc(F)cc4)c3)no2)c1 | 0 | 0 | 47 | 0 | 0 | 0 | 32 | 0
Cc1cc(C)c2cccc(NC(=S)NC(=O)c3ccccc3)c2n1 | 0 | 0 | 34 | 0 | 0 | 0 | 28 | 0
O=[N+]([O-])c1ccc(C[n+]2cc(-c3ccc(Cl)c(Cl)c3)n3c2CCCCC3)cc1 | 0 | 0 | 33 | 0 | 0 | 0 | 0 | 0
O=C(NC(=S)Nc1ccc(S(=O)(=O)N2CCCCCC2)cc1)c1cccs1 | 0 | 0 | 85 | 0 | 0 | 0 | 66 | 0
CC(=O)Nc1ccc(S(=O)(=O)N2c3ccc(F)cc3CCC2C)cc1 (stereo unspecified) | 0 | 0 | 0 | 0 | 0 | 0 | - | -
Cc1ccc(OCc2nnc(NC(=O)c3ccco3)s2)c(C)c1 | 0 | 0 | 46 | 0 | 0 | 0 | 0 | 0
COc1ccc(CC(=O)OCC(=O)Nc2cc(S(=O)(=O)N3CCOCC3)ccc2N2CCCC2)cc1 | 0 | 0 | 0 | 0 | 0 | 0 | - | -
COc1ccc(N(CC(=O)N/N=C(\C)c2ccccc2)S(=O)(=O)c2ccccc2)cc1 | 0 | 0 | 0 | 0 | 0 | 0 | - | -
Cc1ccc(NC(=O)CSc2ccc(-c3ccc4c(c3)OCO4)nn2)cc1F | 0 | 0 | 52 | 0 | 0 | 0 | 68 | 0
COCCn1c(Cc2ccccc2)nnc1SCC(=O)NC(C)C | 0 | 0 | 87 | 0 | 0 | 0 | 0 | 0
NS(=O)(=O)c1ccc(NC(=O)c2ccc(COc3ccccc3)o2)cc1 | 0 | 0 | 39 | 0 | 0 | 0 | 0 | 0
